# Shown are actives, neighbours in structure and some others; about 6.6% of the full set was active somewhere.
# GDH-TPI counter: GDH-TPI coupling enzyme inhibitors, primary screen, artefact control for M. tuberculosis FBA inhibitor project, biochemical, absorbance, full deck | inhibition, % at 4.8 µM | GDH-TPI coupled enzyme counterscreen, NADH absorbance | 1.2% of 360,000 active; in the data active = inhibition above about 30%;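 also: 0% = DMSO wells and 100% = wells lacking the enzyme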
# Autofluor counter: flagged as autofluorescent in microsphere protease counterscreen; AID 624483; 3.1% of 360,000 active; compound autofluorescence counterscreen, microsphere flow cytometry; hits give high values; fluorescence intensity (test concentration not listed); in the data active = fluorescence intensity above about 16000; inconclusive = no clear call, values can overlap the other calls
# BoNT F protease: BoNT/F light chain protease inhibitors, primary screen, biochemical, flow cytometry, MLPCN library; Botulinum neurotoxin type F light chain protease (Clostridium botulinum); Multiplex microsphere protease cleavage assay; inhibition, % at 10 µM; 0.22% of 360,000 active; AID 588497, 2011; in the data active = inhibition above about 35%, passing the limit was not always enough; inconclusive = no clear call, values can overlap the other calls; also: plate controls were buffer without enzyme for full effect and enzyme alone for no effect
# BoNT-A LC inh2: BoNT/A light chain protease inhibitors, primary screen, biochemical, flow cytometry, MLPCN library. Botulinum neurotoxin type A light chain protease (Clostridium botulinum A str. ATCC 3502). multiplex microsphere protease substrate cleavage. inhibition, % at 10 µM. 0.17% of 360,000 active; also: plate controls were buffer without enzyme for full effect and enzyme alone for no effect
# FBA Mtb inh: Mtb FBA enzyme inhibitors, primary screen, biochemical, fluorescence, strain H37Rv | purified M. tuberculosis FBA, fluorescence read-out | inhibition, % at 1 µM | 2.3% of 360,000 active; in the data active = inhibition above about 27%;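 also: 0% = vehicle and 100% = reference inhibitor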
# Target sequence (P9WQA3 whole entry, looked up): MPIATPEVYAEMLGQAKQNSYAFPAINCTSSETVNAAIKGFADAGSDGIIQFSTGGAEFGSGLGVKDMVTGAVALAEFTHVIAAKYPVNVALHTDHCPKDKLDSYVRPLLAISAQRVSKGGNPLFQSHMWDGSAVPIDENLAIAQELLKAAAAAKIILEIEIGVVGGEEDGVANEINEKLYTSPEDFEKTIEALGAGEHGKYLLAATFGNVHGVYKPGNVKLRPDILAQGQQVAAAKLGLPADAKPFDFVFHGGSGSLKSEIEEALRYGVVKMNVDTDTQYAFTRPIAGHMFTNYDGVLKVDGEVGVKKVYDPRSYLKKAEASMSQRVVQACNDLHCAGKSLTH
# Anthrax LF inh2: Bacillus anthracis LF protease inhibitors, primary screen, biochemical, multiplex microsphere, MLPCN library; 0.12% of 360,000 active; inhibition, % at 10 µM; multiplex microsphere protease cleavage assay; Lethal factor (Bacillus anthracis), P15917; also: plate controls were buffer without enzyme for full effect and enzyme alone for no effect
# An asterisk follows results filed as active; ? = inconclusive; / = no result shown. Rule as the data show it, unless noted: active = inhibition above about 30%; inconclusive = no clear call, values can overlap the other calls; inactive = below that.
SMILES,GDH-TPI counter,Autofluor counter,BoNT F protease,BoNT-A LC inh2,FBA Mtb inh,Anthrax LF inh2
CC(C)(C)n1nnnc1C(c1cc2cc3c(cc2[nH]c1=O)OCCO3)N1CCSCC1 (configuration not stated),12,9061,-7,0,34*,-5
O=C(CN1CCCCCC1)Nc1ccccc1F,-1,4604,-5,0,-3,1
COc1ccc(CCC(=O)N2CCN(C3CCCCC3)CC2)cc1,-4,20796*,0,0,-1,-1
COc1ccc(CC(=O)NCc2ccc(Cl)cc2)cc1S(=O)(=O)N1CCOCC1,-1,5080,?,?,-1,?
O=C(COc1ccc([N+](=O)[O-])cc1Cl)NCCN1C(=O)CSC1=O,15,2888,3,0,4,-4
COc1cccc2[nH]c3c(N4CCC5(CC4)OCCO5)ncnc3c12,12,4260,?,?,149*,-9
CCN(CC)c1ccc(Nc2nc(N3CCOCC3)c3ccccc3n2)cc1,4,20077*,-5,1,0,-4
CCOc1ccc(CNC(=O)CCn2c(=O)oc3ccccc32)cc1,17,16172*,-2,1,-1,-5
O=C(NCCCc1ccccc1)c1ccc(CS(=O)Cc2ccc(Cl)cc2)o1 (configuration not stated),0,4183,2,1,-1,-2
COc1cc(-c2cc(C(=O)O)c3cc4c(cc3n2)OCCO4)cc(OC)c1OC,20,5234,1,0,-3,-3
COc1ccc(NC(=O)Nc2cc(C)ccc2OC(F)F)c(OC)c1,-9,22223*,1,2,1,-6
COc1ccc(-c2cc(C(F)(F)F)nc(SCC(N)=O)n2)cc1,14,11457,-13,-1,114*,-5
COc1ccc(NC(=O)C2=CC(c3ccco3)=NS(=O)(=O)N2C)cc1OC,27,5371,0,0,-1,-7
CC1=CC(=C(C#N)c2nc3ccccc3s2)C=C(C)N1c1ccc(F)cc1,11,3300,15,36*,-1,20
CC(C)n1c(=O)c2ccccc2n1Cc1cn(-c2ccccc2)nn1,/,5446,0,0,120*,-2
CCOC(=O)CC(=O)CSc1ccc2nnc(-c3cccc(F)c3)n2n1,19,16650*,-4,?,7,2
CCOc1ccccc1NC(=O)Cn1c(=O)oc2ccccc21,3,3298,-2,-1,1,-1
CCCN(C(=O)c1nc2nc(C)cc(C)n2n1)c1c(N)n(Cc2ccccc2)c(=O)[nH]c1=O,5,3910,-3,0,-2,-3
Cc1nnc(NC(=O)C2CCCO2)s1 (configuration not stated),4,4025,10,-1,-4,2
CCN(CC)c1ccc(/C=C(\C#N)C(=O)c2ccc(Br)cc2)cc1,16,97679*,61*,49*,-16,46*
COc1ccc(Cl)cc1NC(=O)CN(C)C(=O)c1ccc(COc2ccccc2)cc1,-7,4637,4,0,4,0
C[C@H]1CN([C@@H](C)CO)C(=O)CCCn2cc(nn2)CO[C@@H]1CN(C)C(=O)Nc1cccc(F)c1,-4,3707,-1,0,0,-3
Cc1cnc(NC(=O)C(C)N2C(=O)C3CC=CCC3C2=O)s1 (configuration not stated),3,17257*,-4,-3,-3,-2
Cc1cc(=O)oc2cc(OCC(=O)NCC3CCC(C(=O)O)CC3)ccc12 (configuration not stated),-3,4961,2,0,15,-10
O=C(CSc1nnc2c(n1)[nH]c1ccccc12)Nc1ccc2c(c1)OCO2,16,21923*,0,?,-2,-3
SMILES,GDH-TPI counter,Autofluor counter,BoNT F protease,BoNT-A LC inh2,FBA Mtb inh,Anthrax LF inh2
CCC(=O)N1c2ccccc2NC2=C(C(=O)CC(C)(C)C2)C1c1ccc(O)c(OC)c1 (configuration not stated),29,3148,1,-3,1,-7
O=c1cc(-c2ccccc2)nc(SCc2ccc(F)cc2)[nH]1,-2,2557,1,0,-1,-1
CC(C)(C)C(=O)Nc1ccc(/C=C/C(=O)c2ccco2)cc1,49*,4687,?,-9,2,0
COc1ccc(C2C3=C(N=C4SCC(=O)N42)c2ccccc2CC3)cc1OC (configuration not stated),-6,24021*,-7,-4,-2,-1
COC(=O)CN1C(=O)CSc2ccc(S(=O)(=O)N3CCC(C)CC3)cc21,-4,6340,-6,-1,0,1
Cn1c(-c2ccc3c(c2)OCO3)cnc1N,6,19330*,-9,2,0,-4
CCc1ccc(NC(=O)c2ccnc(C(C)(C)C)c2)cc1,-1,24202*,-2,-1,1,-2
Cc1cccn2c(=O)c(/C=N/O)c(N3CCCC3)nc12,17,16881*,-3,?,1,-1
Cc1nn(CC(=O)O)c(=O)c2ccccc12,5,?,10,4,1,3
COc1ccc2oc(=O)c(/C(N)=N/NC(=O)c3ccncc3)cc2c1,2,4504,-3,0,2,7
C/C(=N\NC(=O)CN1CCN(S(=O)(=O)c2ccc(C)cc2)CC1)c1ccncc1,-1,4324,-7,-1,0,-3
Nc1ccc(/C=C/C(=O)c2ccco2)cc1,6,3476,0,2,-9,-1
CC1(C)CC(=O)C2=C(C1)N(c1ccc(F)cc1)C(=O)C2(O)C(F)(F)F (configuration not stated),6,22420*,-7,-6,-3,0
COc1ccc(C(=O)NCc2ccc3c(c2)OCO3)cc1,-2,4493,-3,0,2,-2
CN(CC(=O)NCc1ccco1)S(=O)(=O)c1ccc2c(c1)n(C)c(=O)c(=O)n2C,2,24204*,-3,-3,1,-2
ON=C1c2ccccc2-c2ccccc21,5,3753,3,-2,-1,1
COc1ccc(OCC(=O)N2CCCC(Nc3ccc(C)c(C)c3)C2)cc1 (configuration not stated),5,4225,-8,-1,1,-1
O=C(CCn1nnc2ccccc21)Nc1nnc(-c2ccccc2F)s1,3,22751*,4,2,4,2
CCCCNC(=O)c1c(C)cc(=O)oc1C,33*,22316*,0,2,5,-1
C#CCOC(=O)c1csc2nnsc12,10,21747*,2,?,-3,-3
